# Experimental data taken from PubChem BioAssay.
# Active and inactive are the calls of the source. Unless noted, how the calls were made is not given here.
# Assays:
# [1] = system: Wnt5a (protein binding on small-molecule microarray); test: Wnt5a binders on small-molecule microarray, primary screen, biophysical, 635/667 nm fluorescence (AID 1142); conditions: 635 nm fluorescence, higher = more signal;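 further: fluorescence read at 667 nm with signal to noise per printed feature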
# [2] = cell viability in Huh7 cells, primary screen, cytotoxicity control for HCV replication inhibitor project, CellTiter-Glo luminescence, basal, 48 h (AID 1143); conditions: Huh7 HCV replicon, higher = more signal, called active from +8 up or from −8 down;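 further: Huh7 hepatoma cells carrying a hepatitis C replication reporter with no stimulus; test concentration not given here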
# [3] = P. aeruginosa biofilm formation inhibitors, primary screen, PAO1 strain, BacTiter-Glo luminescence, LB-PBS (AID 1144); conditions: 12 h, higher = more signal
# [4] = CREB reporter modulators without forskolin, primary screen, cell-based, PC12, CRE-LacZ reporter, unstimulated (AID 1145); conditions: no forskolin, luminescence, 4.5 h, higher = more signal, called active from +8 up or from −8 down
# [5] = CREB reporter modulators under forskolin, primary screen, cell-based, PC12, CRE-LacZ reporter, forskolin-stimulated (AID 1146); conditions: luminescence, 4.5 h, higher = more signal, called active from +8 up or from −8 down;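 further: PC12 cells with 6xCRE LacZ reporter stimulated by forskolin 10 µM; beta-galactosidase reporter signal reflecting CREB driven transcription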
# [6] = target: Streptavidin (Streptomyces avidinii) (UniProt P22629); test: streptavidin binders on small-molecule microarray, primary screen, artefact control for SMM compound annotation, biophysical, 635/667 nm fluorescence (AID 1147); conditions: streptavidin binding, higher = more signal;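 further: signal reflects streptavidin binding to arrayed compounds as a control protein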
# [7] = small-molecule binders of probe aInhba, primary screen, biochemical, small-molecule microarray, 635/667 nm fluorescence (AID 1148); conditions: higher = more signal;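 further: score merges 667nm spot fluorescence with signal-to-noise for antibody binding to printed compounds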
# Torsin-1A (Homo sapiens) [8] = target: Torsin-1A (Homo sapiens) (UniProt O14656); test: torsin A binders from cell lysate, primary screen, small-molecule microarray, wild-type, 635/667 nm (AID 1149); conditions: COS7 hTOR1A-WT lysate, 635 nm fluorescence, higher = more signal
# Torsin-1A (Homo sapiens) [9] = target: Torsin-1A (Homo sapiens) (UniProt O14656); test: small-molecule binders of mutant TOR1A in lysate, primary screen, cell lysate, small-molecule microarray, COS7 lysate, 635/667 nm fluorescence (AID 1150); conditions: COS7 hTOR1A mutant lysate, 635 nm fluorescence, higher = more signal;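 further: score pools 667 nm emission and signal to noise measuring lysate protein binding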
# [10] = system: Sonic hedgehog protein (Shh); test: small-molecule binders of Shh protein, primary screen, biochemical, small-molecule microarray, 635/667 nm fluorescence (AID 1151); conditions: small-molecule microarray binding, 635 nm fluorescence; higher = more signal;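 further: Shh protein binding to compounds spotted on small-molecule microarray slides; score combines spot fluorescence intensity with signal-to-noise across triplicate slides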
# [11] = E. coli DRC41 culture turbidity changes, primary screen, E. coli filamentation inducer project, strain DRC41, OD650, 48 h (AID 1152);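 further: E. coli MC1000 strain DRC41 lacking acrAB efflux pump and sulA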; conditions: E. coli DRC41 (acrAB sulA), higher = more signal, called active from +8 up or from −8 down
# [12] = small-molecule binders of probe aLefty1, primary screen, biochemical, small-molecule microarray, 635/667 nm fluorescence (AID 1153); conditions: higher = more signal;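 further: score merges spot fluorescence with signal-to-noise ratio from the scanned slide images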
# [13] = PSAC antagonists in infected red cells, primary screen, cell-based, P. falciparum Indochina, OD700, 1 h (AID 1154); conditions: P. falciparum Indochina infected RBC osmotic lysis, higher = more signal, called active from +8 up or from −8 down
# [14] = PSAC antagonists in infected red cells, primary screen, cell-based, P. falciparum Indochina, OD700, 2 h (AID 1155);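 further: lysis reports solute entry through the parasite surface anion channel PSAC; channel blockers reduce lysis of infected cells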; conditions: P. falciparum Indochina infected erythrocytes, osmotic lysis OD700; higher = more signal, called active from +8 up or from −8 down
# [15] = osmotic lysis modulators in infected erythrocytes, primary screen, PSAC antagonist project, cell-based, P. falciparum Indochina, OD700, 3 h (AID 1156); conditions: higher = more signal, called active from +8 up or from −8 down
# [16] = PSAC antagonists in infected red cells, primary screen, cell-based, P. falciparum Indochina, OD700, 18 h (AID 1157); conditions: P. falciparum Indochina infected erythrocytes, osmotic lysis OD700, 18 h; higher = more signal, called active from +8 up or from −8 down
# [17] = modulators of S6 phosphorylation in cells, primary screen, cell-based, A549, cytoblot, luminescence, serum-stimulated (AID 1158); conditions: A549 phospho-S6 cytoblot, 5 h, higher = more signal;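 further: serum-stimulated A549 lung adenocarcinoma cells; signal is phosphorylated S6 detected by cytoblot immunostaining with HRP secondary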
# [18] = target: NADPH oxidase 2 (Homo sapiens) (UniProt P04839); test: NOX2-dependent H2O2 signal modulators, primary screen, NOX inhibitor project, cell-based, HEK293-NOX2, PMA-stimulated, Amplex Red fluorescence (AID 1159); conditions: 45 min, higher = more signal, called active from +8 up or from −8 down; further: test concentration not given here
# [19] = target: NADPH oxidase 4 (Homo sapiens) (UniProt Q9NPH5); test: NOX4-dependent H2O2 signal modulators, primary screen, NOX inhibitor project, cell-based, HEK293-NOX4, tetracycline-induced, Amplex Red fluorescence (AID 1160); conditions: 45 min, higher = more signal, called active from +8 up or from −8 down
# [20] = target: NADPH oxidase 5 (Homo sapiens) (UniProt Q96PH1); test: NOX5-dependent H2O2 signal modulators, primary screen, NOX inhibitor project, cell-based, HEK293-NOX5, Amplex Red fluorescence (AID 1161); conditions: HEK293-NOX5, ionomycin, 45 min, higher = more signal
# Chain of NADPH oxidase 5 (Homo sapiens) (Q96PH1 whole entry, looked up): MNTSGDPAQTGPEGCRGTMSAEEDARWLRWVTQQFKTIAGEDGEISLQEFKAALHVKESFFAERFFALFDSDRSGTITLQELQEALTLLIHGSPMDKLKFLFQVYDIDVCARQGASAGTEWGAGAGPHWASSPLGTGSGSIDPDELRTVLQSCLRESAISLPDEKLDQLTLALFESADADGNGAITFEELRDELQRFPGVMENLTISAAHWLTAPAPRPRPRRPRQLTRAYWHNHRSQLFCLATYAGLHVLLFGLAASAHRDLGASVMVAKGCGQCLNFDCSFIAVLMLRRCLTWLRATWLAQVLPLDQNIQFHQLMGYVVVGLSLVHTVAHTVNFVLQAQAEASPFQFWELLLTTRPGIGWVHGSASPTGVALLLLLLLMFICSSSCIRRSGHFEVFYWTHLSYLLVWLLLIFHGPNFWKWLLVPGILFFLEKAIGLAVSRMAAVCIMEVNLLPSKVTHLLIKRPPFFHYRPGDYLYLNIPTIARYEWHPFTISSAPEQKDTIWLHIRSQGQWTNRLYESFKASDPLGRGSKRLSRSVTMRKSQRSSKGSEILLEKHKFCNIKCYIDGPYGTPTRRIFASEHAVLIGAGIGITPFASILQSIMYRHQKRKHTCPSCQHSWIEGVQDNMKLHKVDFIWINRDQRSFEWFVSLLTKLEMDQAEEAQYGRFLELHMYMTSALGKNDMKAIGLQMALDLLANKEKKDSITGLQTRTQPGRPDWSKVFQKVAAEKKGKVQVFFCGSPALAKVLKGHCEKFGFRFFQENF
# Chain of NADPH oxidase 2 (Homo sapiens) (P04839 whole entry, looked up): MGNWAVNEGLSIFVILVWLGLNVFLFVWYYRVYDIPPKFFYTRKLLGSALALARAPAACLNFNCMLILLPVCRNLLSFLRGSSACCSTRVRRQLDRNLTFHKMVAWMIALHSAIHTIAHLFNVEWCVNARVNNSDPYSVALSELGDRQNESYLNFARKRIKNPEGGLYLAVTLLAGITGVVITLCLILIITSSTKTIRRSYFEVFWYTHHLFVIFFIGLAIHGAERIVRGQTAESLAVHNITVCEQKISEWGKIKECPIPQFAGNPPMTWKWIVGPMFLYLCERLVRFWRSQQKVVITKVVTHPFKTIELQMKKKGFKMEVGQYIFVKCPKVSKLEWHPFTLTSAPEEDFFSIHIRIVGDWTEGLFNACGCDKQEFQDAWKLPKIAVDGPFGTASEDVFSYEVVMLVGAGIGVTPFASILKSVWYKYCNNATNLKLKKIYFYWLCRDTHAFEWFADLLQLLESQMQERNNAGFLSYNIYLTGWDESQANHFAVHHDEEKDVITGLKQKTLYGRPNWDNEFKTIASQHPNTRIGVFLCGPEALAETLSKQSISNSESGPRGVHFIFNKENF
# Chain of NADPH oxidase 4 (Homo sapiens) (Q9NPH5 whole entry, looked up): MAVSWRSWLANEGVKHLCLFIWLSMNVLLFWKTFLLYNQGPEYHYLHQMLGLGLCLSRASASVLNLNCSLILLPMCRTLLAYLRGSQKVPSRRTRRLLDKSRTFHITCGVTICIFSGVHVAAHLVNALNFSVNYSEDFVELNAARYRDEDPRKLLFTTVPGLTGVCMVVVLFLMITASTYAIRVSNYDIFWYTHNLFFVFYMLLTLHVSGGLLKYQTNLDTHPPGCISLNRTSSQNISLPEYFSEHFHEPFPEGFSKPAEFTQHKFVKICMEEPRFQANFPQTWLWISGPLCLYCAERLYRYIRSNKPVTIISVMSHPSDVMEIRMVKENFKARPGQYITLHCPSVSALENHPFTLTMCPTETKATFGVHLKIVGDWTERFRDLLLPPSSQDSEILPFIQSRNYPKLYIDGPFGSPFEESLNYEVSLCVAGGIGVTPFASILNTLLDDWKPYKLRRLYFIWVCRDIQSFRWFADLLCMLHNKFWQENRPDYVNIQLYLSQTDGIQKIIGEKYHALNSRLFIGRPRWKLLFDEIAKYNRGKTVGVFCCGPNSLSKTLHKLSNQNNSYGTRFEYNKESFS
# Chain of Streptavidin (Streptomyces avidinii) (P22629 whole entry, looked up): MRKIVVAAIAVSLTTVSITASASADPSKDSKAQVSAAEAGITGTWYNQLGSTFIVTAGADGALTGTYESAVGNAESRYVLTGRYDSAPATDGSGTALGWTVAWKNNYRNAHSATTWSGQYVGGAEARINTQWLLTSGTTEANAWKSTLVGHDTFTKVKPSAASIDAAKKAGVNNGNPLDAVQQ
# Chain of Torsin-1A (Homo sapiens) (O14656 whole entry, looked up): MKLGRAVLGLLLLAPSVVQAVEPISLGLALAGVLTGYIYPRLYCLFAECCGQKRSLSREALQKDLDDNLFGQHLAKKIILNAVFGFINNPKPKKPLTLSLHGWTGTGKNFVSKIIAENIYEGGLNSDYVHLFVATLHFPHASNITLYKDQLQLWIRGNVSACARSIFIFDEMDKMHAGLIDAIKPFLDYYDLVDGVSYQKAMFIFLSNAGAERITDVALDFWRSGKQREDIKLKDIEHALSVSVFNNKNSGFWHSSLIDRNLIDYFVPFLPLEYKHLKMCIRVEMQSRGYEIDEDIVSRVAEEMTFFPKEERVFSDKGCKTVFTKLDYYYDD
Structure (SMILES),composite z-score [1],z-score [2],z-score [3],z-score [4],z-score [5],composite z-score [6],composite z-score [7],composite z-score (Torsin-1A (Homo sapiens) [8]),composite z-score (Torsin-1A (Homo sapiens) [9]),composite z-score [10],z-score [11],composite z-score [12],z-score [13],z-score [14],z-score [15],z-score [16],z-score [17],z-score [18],z-score [19],z-score [20]
[N-]=[N+]=NCc1ccccc1[C@H]1OC(c2ccc(OCCCO)cc2)=N[C@@]1(Cc1ccccc1)C(=O)NCc1ccccc1,0.348,-3.57 (inactive),-0.862 (inactive),-0.0108 (inactive),-0.157 (inactive),1.15,-0.466,0.247,0.714,0.144,0.336 (inactive),0.22,27.6 (active),23.5 (active),1.96 (inactive),1.77 (inactive),-0.669,1.08 (inactive),0.113 (inactive),-0.549
CN1C(=O)C2C=CC(C(O)C3=C[C@H]4C[C@@H](C3)C4(C)C)N(Nc3ccccc3)C2C1=O (stereo not given in full),0.0737,0.435 (inactive),-0.79 (inactive),0.812 (inactive),0.767 (inactive),0.186,-0.0313,-0.189,0.276,0.447,-0.318 (inactive),0.202,0.451 (inactive),0.69 (inactive),-0.0209 (inactive),0.852 (inactive),-0.776,-0.945 (inactive),-3.91 (inactive),-2.99
CC(C)C(CO)N1C(=O)[C@@H]2[C@H]3C(=O)OCC=C[C@H]3OC23C=CCN(C(C)C)C(=O)[C@@H]13 (stereo not given in full),-0.3,-0.602 (inactive),-0.1 (inactive),-0.757 (inactive),-0.681 (inactive),-0.629,-0.0963,-0.543,-0.374,0.841,1.4 (inactive),-0.146,-0.237 (inactive),0.139 (inactive),0.333 (inactive),0.649 (inactive),-0.1,0.834 (inactive),0.457 (inactive),1.23
COC(=O)[C@@]1(Cc2ccccc2)[C@H]2c3cc(C(=O)N4CCCC4)n(Cc4cccc5ccccc45)c3C[C@H]2CN1C(=O)c1ccccc1,1.67,-2.97 (inactive),0.786 (inactive),1.73 (inactive),0.941 (inactive),2.82,1.52,-0.0124,0.669,-0.27,-1.22 (inactive),1.71,6.74 (inactive),1.43 (inactive),1.27 (inactive),1.3 (inactive),-0.503,0.586 (inactive),-0.237 (inactive),1.05
O=C1O[C@@H](c2ccccc2)[C@@H](c2ccccc2)N2[C@@H](c3ccc(OCCO)cc3)[C@]3(C(=O)Nc4ccccc43)[C@@H](C(=O)NC[C@H](O)c3ccccc3)[C@H]12,0.0635,-1.19 (inactive),-0.388 (inactive),-0.606 (inactive),2.97 (inactive),0.146,0.0561,0.437,0.14,0.95,-0.29 (inactive),-0.0491,6.58 (inactive),1.85 (inactive),0.539 (inactive),0.779 (inactive),-0.29,1.62 (inactive),0.918 (inactive),0.81
CCN(CC)c1ccc(N2CC=CC34O[C@@H]5/C=C\CCC(C)OC(=O)C5[C@H]3C(=O)N(C(CO)C(C)C)[C@@H]4C2=O)cc1 (stereo not given in full),-0.443,-0.122 (inactive),0.805 (inactive),0.337 (inactive),0.199 (inactive),-0.826,-0.108,-0.918,-1.32,0.661,0.295 (inactive),0.2,1.82 (inactive),0.585 (inactive),0.975 (inactive),0.674 (inactive),-0.232,0.398 (inactive),-0.502 (inactive),0.855
COC(=O)[C@@]1(Cc2ccc(F)cc2)[C@H]2c3cc(C(=O)N4CCCC4)n(Cc4ccc(C)o4)c3C[C@H]2CN1C(=O)c1ccccc1,0.709,-2.77 (inactive),0.82 (inactive),-0.182 (inactive),-1.19 (inactive),1.39,0.0108,0.19,0.322,-0.704,-1.63 (inactive),-0.0464,4.25 (inactive),0.713 (inactive),1.57 (inactive),0.886 (inactive),-0.118,-0.0294 (inactive),-0.466 (inactive),-3.03
C=CCC(OC(C)=O)[C@@H]1[C@@H](N(Cc2ccc(-c3ccccc3)cc2)C(=O)Cc2ccc(F)cc2)c2cc(OCCCO)ccc2N1C(=O)c1ccc(-c2ccccc2)cc1 (stereo not given in full),-0.163,-1.13 (inactive),-0.757 (inactive),-1.23 (inactive),-0.0988 (inactive),0.711,-0.157,-0.628,-0.222,0.249,2.08 (inactive),-0.0193,0.66 (inactive),-0.221 (inactive),-0.567 (inactive),-0.154 (inactive),1.26,-1.49 (inactive),0.414 (inactive),0.263
CC(=O)n1cc(C(O)C2C=CC3C(=O)N(C)C(=O)C3N2Nc2ccccc2)c2ccccc21 (stereo not given),0.19,1.08 (inactive),-0.114 (inactive),0.0569 (inactive),-0.172 (inactive),1.13,0.246,0.383,0.606,1.04,-1.39 (inactive),0.384,1.11 (inactive),0.475 (inactive),-0.372 (inactive),0.876 (inactive),-0.994,-1.57 (inactive),-3.46 (inactive),-2.78
